Measurements reported in paper PMC11062922 (Nature Chemical Biology, 2023).
Read-outs that look alike come from different tables or passages of the source.

What was measured:
ADCK1 = test system: ADCK1; set-up: species or system human, MV4-11 + K-562 + COLO205 + SK-N-BE2 + OVCAR-8; details: read-out: apparent Kd; compound concentrations: 100 nM and 1000 nM (sheet 'Samples'), CATDS: 0.14562784613858401; n = 1
LIMK1 = test system: LIMK1; set-up: species or system human, MV4-11 + K-562 + COLO205 + SK-N-BE2 + OVCAR-8; details: read-out: apparent Kd, compound concentrations: 100 nM and 1000 nM (sheet 'Samples'), n = 1
NEK1 = test system: NEK1; set-up: species or system human, MV4-11 + K-562 + COLO205 + SK-N-BE2 + OVCAR-8; details: read-out: apparent Kd; compound concentrations: 100 nM and 1000 nM (sheet 'Samples'), CATDS: 0.19071251042520401; n = 1
NEK3 = test system: NEK3; set-up: species or system human, MV4-11 + K-562 + COLO205 + SK-N-BE2 + OVCAR-8; details: read-out: apparent Kd; compound concentrations: 100 nM and 1000 nM (sheet 'Samples'), CATDS: 0.104444124059675; n = 1
PIK3CG = test system: PIK3CG; set-up: species or system human, MV4-11 + K-562 + COLO205 + SK-N-BE2 + OVCAR-8; details: read-out: apparent Kd; compound concentrations: 100 nM and 1000 nM (sheet 'Samples'), CATDS: 0.203728906999049; n = 1
Q6ZSR9 = Q6ZSR9 (human, UniProt Q6ZSR9); set-up: species or system MV4-11 + K-562 + COLO205 + SK-N-BE2 + OVCAR-8; details: read-out: apparent Kd; compound concentrations: 100 nM and 1000 nM (sheet 'Samples'), CATDS: 0.122629729389454; n = 1
Q6ZSR9, sequence (Q6ZSR9 whole entry, looked up): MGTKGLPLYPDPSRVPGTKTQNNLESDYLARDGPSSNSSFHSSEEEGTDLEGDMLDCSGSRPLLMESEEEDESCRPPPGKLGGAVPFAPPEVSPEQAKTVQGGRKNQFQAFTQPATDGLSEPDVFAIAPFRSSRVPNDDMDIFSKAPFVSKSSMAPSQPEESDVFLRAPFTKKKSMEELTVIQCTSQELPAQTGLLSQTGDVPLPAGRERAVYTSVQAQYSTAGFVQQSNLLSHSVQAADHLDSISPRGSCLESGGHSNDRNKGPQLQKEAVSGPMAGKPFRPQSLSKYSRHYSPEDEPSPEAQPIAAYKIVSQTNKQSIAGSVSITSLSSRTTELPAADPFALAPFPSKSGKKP

ULK3 = test system: ULK3; set-up: species or system human, MV4-11 + K-562 + COLO205 + SK-N-BE2 + OVCAR-8; details: read-out: apparent Kd; compound concentrations: 100 nM and 1000 nM (sheet 'Samples'), CATDS: 0.13028538158994399; n = 1
ADCK3 = test system: ADCK3; set-up: species or system human, MV4-11 + K-562 + COLO205 + SK-N-BE2 + OVCAR-8; details: read-out: apparent Kd, compound concentrations: 100 nM and 1000 nM (sheet 'Samples'), n = 1
ADRBK1 = test system: ADRBK1; set-up: species or system human, MV4-11 + K-562 + COLO205 + SK-N-BE2 + OVCAR-8; details: read-out: apparent Kd; compound concentrations: 100 nM and 1000 nM (sheet 'Samples'), CATDS: 4.7657416287883198E-2; n = 1
AKT1 = test system: AKT1; set-up: species or system human, MV4-11 + K-562 + COLO205 + SK-N-BE2 + OVCAR-8; details: read-out: apparent Kd; compound concentrations: 100 nM and 1000 nM (sheet 'Samples'), CATDS: 4.0938746042506198E-2; n = 1
CSNK1A1 = test system: CSNK1A1; set-up: species or system human, MV4-11 + K-562 + COLO205 + SK-N-BE2 + OVCAR-8; details: read-out: apparent Kd, compound concentrations: 100 nM and 1000 nM (sheet 'Samples'), n = 1
DYRK1A = test system: DYRK1A; set-up: species or system human, MV4-11 + K-562 + COLO205 + SK-N-BE2 + OVCAR-8; details: read-out: apparent Kd; compound concentrations: 100 nM and 1000 nM (sheet 'Samples'), CATDS: 4.0227920038392803E-2; n = 1
ILK = test system: ILK; set-up: species or system human, MV4-11 + K-562 + COLO205 + SK-N-BE2 + OVCAR-8; details: read-out: apparent Kd, compound concentrations: 100 nM and 1000 nM (sheet 'Samples'), n = 1
MAP2K2 = test system: MAP2K2; set-up: species or system human, MV4-11 + K-562 + COLO205 + SK-N-BE2 + OVCAR-8; details: read-out: apparent Kd, compound concentrations: 100 nM and 1000 nM (sheet 'Samples'), n = 1
MAP3K1 = test system: MAP3K1; set-up: species or system human, MV4-11 + K-562 + COLO205 + SK-N-BE2 + OVCAR-8; details: read-out: apparent Kd; compound concentrations: 100 nM and 1000 nM (sheet 'Samples'), CATDS: 4.18687434788882E-2; n = 1
MDN1 = test system: MDN1; set-up: species or system human, MV4-11 + K-562 + COLO205 + SK-N-BE2 + OVCAR-8; details: read-out: apparent Kd; compound concentrations: 100 nM and 1000 nM (sheet 'Samples'), CATDS: 4.35192896952597E-2; n = 1
NNT = test system: NNT; set-up: species or system human, MV4-11 + K-562 + COLO205 + SK-N-BE2 + OVCAR-8; details: read-out: apparent Kd, compound concentrations: 100 nM and 1000 nM (sheet 'Samples'), n = 1
NQO1 = test system: NQO1; set-up: species or system human, MV4-11 + K-562 + COLO205 + SK-N-BE2 + OVCAR-8; details: read-out: apparent Kd; compound concentrations: 100 nM and 1000 nM (sheet 'Samples'), CATDS: 0.14484490381839699; n = 1
PIK3C3 = test system: PIK3C3; set-up: species or system human, MV4-11 + K-562 + COLO205 + SK-N-BE2 + OVCAR-8; details: read-out: apparent Kd; compound concentrations: 100 nM and 1000 nM (sheet 'Samples'), CATDS: 4.45420285121335E-2; n = 1
PLK1 = test system: PLK1; set-up: species or system human, MV4-11 + K-562 + COLO205 + SK-N-BE2 + OVCAR-8; details: read-out: apparent Kd; compound concentrations: 100 nM and 1000 nM (sheet 'Samples'), CATDS: 0.280824965441342; n = 1
PSMC3 = test system: PSMC3; set-up: species or system human, MV4-11 + K-562 + COLO205 + SK-N-BE2 + OVCAR-8; details: read-out: apparent Kd; compound concentrations: 100 nM and 1000 nM (sheet 'Samples'), CATDS: 4.0647702260791799E-2; n = 1
RIOK2 = test system: RIOK2; set-up: species or system human, MV4-11 + K-562 + COLO205 + SK-N-BE2 + OVCAR-8; details: read-out: apparent Kd; compound concentrations: 100 nM and 1000 nM (sheet 'Samples'), CATDS: 4.4447834501145103E-2; n = 1
SMG1 = test system: SMG1; set-up: species or system human, MV4-11 + K-562 + COLO205 + SK-N-BE2 + OVCAR-8; details: read-out: apparent Kd; compound concentrations: 100 nM and 1000 nM (sheet 'Samples'), CATDS: 4.1869296169603699E-2; n = 1
STK10 = test system: STK10; set-up: species or system human, MV4-11 + K-562 + COLO205 + SK-N-BE2 + OVCAR-8; details: read-out: apparent Kd; compound concentrations: 100 nM and 1000 nM (sheet 'Samples'), CATDS: 4.6875467745806497E-2; n = 1
VDAC3 = test system: VDAC3; set-up: species or system human, MV4-11 + K-562 + COLO205 + SK-N-BE2 + OVCAR-8; details: read-out: apparent Kd, compound concentrations: 100 nM and 1000 nM (sheet 'Samples'), n = 1
CSNK1D = test system: CSNK1D; set-up: species or system human, MV4-11 + K-562 + COLO205 + SK-N-BE2 + OVCAR-8; details: read-out: apparent Kd; compound concentrations: 100 nM and 1000 nM (sheet 'Samples'), CATDS: 0.110076630605661; n = 1
CSNK1E = test system: CSNK1E; set-up: species or system human, MV4-11 + K-562 + COLO205 + SK-N-BE2 + OVCAR-8; details: read-out: apparent Kd; compound concentrations: 100 nM and 1000 nM (sheet 'Samples'), CATDS: 0.12792065759961399; n = 1
MAPK10 = test system: MAPK10; set-up: species or system human, MV4-11 + K-562 + COLO205 + SK-N-BE2 + OVCAR-8; details: read-out: apparent Kd; compound concentrations: 100 nM and 1000 nM (sheet 'Samples'), CATDS: 5.09024054826294E-2; n = 1
MAPK14 = test system: MAPK14; set-up: species or system human, MV4-11 + K-562 + COLO205 + SK-N-BE2 + OVCAR-8; details: read-out: apparent Kd; compound concentrations: 100 nM and 1000 nM (sheet 'Samples'), CATDS: 0.11352717514973699; n = 1
MAPK9 = test system: MAPK9; set-up: species or system human, MV4-11 + K-562 + COLO205 + SK-N-BE2 + OVCAR-8; details: read-out: apparent Kd; compound concentrations: 100 nM and 1000 nM (sheet 'Samples'), CATDS: 5.50671155445017E-2; n = 1
MAPKAPK2 = test system: MAPKAPK2; set-up: species or system human, MV4-11 + K-562 + COLO205 + SK-N-BE2 + OVCAR-8; details: read-out: apparent Kd; compound concentrations: 100 nM and 1000 nM (sheet 'Samples'), CATDS: 5.16854933400041E-2; n = 1
PRKAG1 = test system: PRKAG1; set-up: species or system human, MV4-11 + K-562 + COLO205 + SK-N-BE2 + OVCAR-8; details: read-out: apparent Kd; compound concentrations: 100 nM and 1000 nM (sheet 'Samples'), CATDS: 9.6836813668462501E-2; n = 1

For `COc1cc(Nc2nccc(N3CCC(NS(=O)(=O)c4ccc(NC(C)=O)cc4)CC3)n2)cc(OC)c1OC` [GSK1379825A], which potency estimated from few doses (ADCK1) is on record?
The potency estimated from few doses was 1000 nM.

What about the potency estimated from few doses (LIMK1; CATDS: 0.152053831473141) of the same compound?
The potency estimated from few doses was 921 nM.

And the potency estimated from few doses (NEK1)?
The potency estimated from few doses was 610 nM.

What about the potency estimated from few doses (NEK3) of the same compound?
The potency estimated from few doses was 2360 nM.

What about the potency estimated from few doses (PIK3CG) of the same compound?
Its potency estimated from few doses is 547 nM.

And the potency estimated from few doses (Q6ZSR9)?
The potency estimated from few doses was 1490 nM.

What about the potency estimated from few doses (ULK3) of the same compound?
Its potency estimated from few doses is 1280 nM.

Which potency estimated from few doses (ADCK3; CATDS: 5.9783524932330002E-2) does the source give for `C[C@@H](Oc1cc(-n2cnc3ccc(OC[C@@H](O)CO)cc32)sc1C(N)=O)c1ccccc1Cl` [GSK978744A] here?
The potency estimated from few doses was 691 nM.

What about the potency estimated from few doses (ADRBK1) of the same compound?
Its potency estimated from few doses is 1300 nM.

What about the potency estimated from few doses (AKT1) of the same compound?
The potency estimated from few doses was 2160 nM.

And the potency estimated from few doses (CSNK1A1; CATDS: 4.27416149593133E-2)?
Its potency estimated from few doses is 1860 nM.

What about the potency estimated from few doses (DYRK1A) of the same compound?
Its potency estimated from few doses is 2310 nM.

And the potency estimated from few doses (ILK; CATDS: 5.1421329598879802E-2)?
Its potency estimated from few doses is 1040 nM.

What about the potency estimated from few doses (MAP2K2; CATDS: 0.12895351362438101) of the same compound?
The potency estimated from few doses was 124 nM.

What about the potency estimated from few doses (MAP3K1) of the same compound?
Its potency estimated from few doses is 2000 nM.

What about the potency estimated from few doses (MDN1) of the same compound?
The potency estimated from few doses was 1740 nM.

What about the potency estimated from few doses (NNT; CATDS: 0.130086313463294) of the same compound?
The potency estimated from few doses was 122 nM.

And the potency estimated from few doses (NQO1)?
The potency estimated from few doses was 99.8 nM.

What about the potency estimated from few doses (PIK3C3) of the same compound?
Its potency estimated from few doses is 1620 nM.

And the potency estimated from few doses (PLK1)?
The potency estimated from few doses was 35.3 nM.

And the potency estimated from few doses (PSMC3)?
Its potency estimated from few doses is 2220 nM.

And the potency estimated from few doses (RIOK2)?
Its potency estimated from few doses is 1630 nM.

What about the potency estimated from few doses (SMG1) of the same compound?
The potency estimated from few doses was 1990 nM.

And the potency estimated from few doses (STK10)?
Its potency estimated from few doses is 1370 nM.

And the potency estimated from few doses (VDAC3; CATDS: 0.150958833754439)?
The potency estimated from few doses was 92.8 nM.

What does the source list for `Cl.Fc1ccc(-c2nc3n(c2-c2ccncc2)CCS3)cc1` [SKF-86002-A2]?
potency estimated from few doses (ADCK3; CATDS: 0.13841841759658599): 74.5 nM; potency estimated from few doses (CSNK1A1; CATDS: 0.108738920150242): 113 nM; potency estimated from few doses (CSNK1D): 110 nM; potency estimated from few doses (CSNK1E): 84.8 nM; potency estimated from few doses (ILK; CATDS: 9.4718278447494406E-2): 148 nM; potency estimated from few doses (LIMK1; CATDS: 4.5083762748743803E-2): 1770 nM; potency estimated from few doses (MAP2K2; CATDS: 0.102896761563019): 125 nM; potency estimated from few doses (MAPK10): 946 nM; potency estimated from few doses (MAPK14): 104 nM; potency estimated from few doses (MAPK9): 681 nM; potency estimated from few doses (MAPKAPK2): 885 nM; potency estimated from few doses (NNT; CATDS: 4.6144486459290798E-2): 1550 nM; potency estimated from few doses (PRKAG1): 141 nM; potency estimated from few doses (VDAC3; CATDS: 4.4921279998790198E-2): 1810 nM
